Results taken from PubChem BioAssay AID1159580 (chemical genetic matrix, 2015).
Screen size: about 5,500 compounds; about 2,000 (36%) were called active. Another 18% or so got no clear call; they are omitted. Cut-off read from the data, not from the text of the source: active = normalized growth mostly below about 0.91 (no sharp cut-off); inconclusive = no clear call, values can overlap the other calls; inactive = mostly above about 0.92. Some of the results follow.

Assay: chemical genetic growth profiling, strain panel (AID 1159580);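 note: tested at 20 µM; growth read once vehicle control cultures reached saturation at 30 °C; 1 = growth at the plate median or of vehicle wells; lower values mean less growth of the strain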
Details: S. cerevisiae deletion strains, growth OD

Measured: normalized growth

CCCOc1ccc(C(=O)OCCN(CC)CC)cc1N
inactive: locus YAL021C, strain ccr4, active compounds read low 0.979 | locus YAL026C, strain drs2, active compounds read low 1.01 | locus YAL030W, strain snc1, active compounds read low 1 | locus YBL061C, strain skt5, active compounds read low 1 | locus YBR009C, strain hhf1, active compounds read low 1.03 | locus YBR023C, strain chs3, active compounds read low 1.02 | locus YBR171W, strain sec66, active compounds read low 1.02 | locus YBR231C, strain swc5, active compounds read low 1.01 | locus YBR279W, strain paf1, active compounds read low 1.01 | locus YCL011C, strain gbp2, active compounds read low 1 | locus YCL016C, strain dcc1, active compounds read low 1 | locus YCL061C, strain MRC1, active compounds read low 1 | locus YCL069W, strain vba3, active compounds read low 0.999 | locus YCR088W, strain abp1, active compounds read low 1.01 | locus YDL005C, strain med2, active compounds read low 1.01 | locus YDL040C, strain nat1, active compounds read low 1 | locus YDR001C, strain nth1, active compounds read low 1 | locus YDR069C, strain doa4, active compounds read low 1.01 | locus YDR137W, strain rgp1, active compounds read low 1.04 | locus YDR159W, strain sac3, active compounds read low 1.02 | locus YDR195W, strain ref2 0.964 | locus YDR297W, strain sur2, active compounds read low 1 | locus YDR334W, strain swr1, active compounds read low 0.995 | locus YDR335W, strain msn5, active compounds read low 1 | locus YDR392W, strain spt3, active compounds read low 1.02 | locus YEL003W, strain gim4, active compounds read low 1.01 | locus YEL037C, strain rad23, active compounds read low 0.979 | locus YEL061C, strain CIN8 (second series), active compounds read low 1 | locus YER015W, strain faa2, active compounds read low 1.03 | locus YER016W, strain bim1, active compounds read low 1 | locus YER111C, strain swi4, active compounds read low 0.999 | locus YER155C, strain BEM2 (second series), active compounds read low 1 | locus YFR010W, strain ubp6, active compounds read low 0.996 | locus YGL167C, strain pmr1, active compounds read low 1.01 | locus YGL173C, strain kem1, active compounds read low 1 | locus YGL227W, strain vid30, active compounds read low 1 | locus YGL240W, strain doc1, active compounds read low 1.02 | locus YGL253W, strain hxk2, active compounds read low 1.01 | locus YHR013C, strain ard1, active compounds read low 1.01 | locus YHR027C, strain rpn1, active compounds read low 1 | locus YHR030C, strain SLT2, active compounds read low 1.05 | locus YHR079C, strain IRE1, active compounds read low 1.04 | locus YHR142W, strain chs7, active compounds read low 0.981 | locus YJL092W, strain hpr5, active compounds read low 1 | locus YJL095W, strain BCK1 (second series), active compounds read low 1 | locus YJL095W, strain BCK1, active compounds read low 1 | locus YJL115W, strain asf1, active compounds read low 1 | locus YJL129C, strain trk1, active compounds read low 0.995 | locus YJL154C, strain vps35, active compounds read low 1.01 | locus YJL164C, strain tpk1, active compounds read low 0.999 | locus YJL166W, strain qcr8, active compounds read low 1 | locus YJL187C, strain SWE1, active compounds read low 1 | locus YJR066W, strain TOR1, active compounds read low 0.972 | locus YKL160W, strain elf1, active compounds read low 0.989 | locus YKR026C, strain gcn3, active compounds read low 0.984 | locus YKR091W, strain srl3, active compounds read low 1 | locus YLL001W, strain dnm1, active compounds read low 1.01 | locus YLL026W, active compounds read low 1.01 | locus YLL041C, strain sdh2, active compounds read low 0.998 | locus YLR027C, strain aat2, active compounds read low 1 | locus YLR113W, strain HOG1, active compounds read low 0.968 | locus YLR221C, strain rsa3, active compounds read low 1 | locus YLR258W, strain gsy2, active compounds read low 1.01 | locus YLR262C, strain YPT6 (second series), active compounds read low 1.01 | locus YLR320W, strain mms22, active compounds read low 1.02 | locus YLR342W, strain FKS1, active compounds read low 0.999 | locus YLR357W, strain rsc2, active compounds read low 1.01 | locus YLR370C, strain arc18, active compounds read low 1.01 | locus YLR384C, strain iki3, active compounds read low 1 | locus YML120C, strain ndi1, active compounds read low 1.01 | locus YMR058W, strain fet3, active compounds read low 1.01 | locus YMR125W, strain sto1, active compounds read low 1.02 | locus YMR129W, active compounds read low 1.01 | locus YMR205C, strain PFK2, active compounds read low 1.04 | locus YMR231W, strain pep5, active compounds read low 1 | locus YNL071W, strain lat1, active compounds read low 1 | locus YNL183C, strain NPR1, active compounds read low 0.966 | locus YNL209W, strain ssb2, active compounds read low 1 | locus YNL248C, strain rpa49, active compounds read low 0.971 | locus YNL322C, strain KRE1 (second series), active compounds read low 1.01 | locus YNR049C, strain mso1, active compounds read low 1 | locus YOR001W, strain rrp6, active compounds read low 0.984 | locus YOR070C, strain gyp1, active compounds read low 1.02 | locus YOR080W, strain dia2, active compounds read low 1 | locus YOR083W, strain WHI5, active compounds read low 0.986 | locus YOR106W, strain vam3, active compounds read low 0.994 | locus YOR231W, strain MKK1, active compounds read low 1.03 | locus YOR265W, strain rbl2, active compounds read low 1 | locus YOR270C, strain vph1, active compounds read low 1.04 | locus YOR290C, strain snf2, active compounds read low 1.01 | locus YPL051W, strain arl3, active compounds read low 0.997 | locus YPL078C, strain atp4, active compounds read low 0.98 | locus YPL106C, strain sse1, active compounds read low 1.01 | locus YPL240C, strain hsp82, active compounds read low 0.988 | locus YPL256C, strain CLN2, active compounds read low 1.02
